PubChem BioAssay
Active and inactive are the calls of the source. Unless noted, how the calls were made is not given here.

Tests used:
[1] = compound effects on lung adenocarcinoma cell viability – A549, calcein-AM fluorescence, 48 h, basal, profiling panel (AID 1162); details: higher = more signal; further: test concentration not given here
[2] = compound effects on differentiated 3T3-L1 adipocyte viability – cell-based, 3T3-L1 adipocytes, calcein-AM fluorescence, 48 h, basal, profiling panel (AID 1163); details: 3T3-L1 adipocytes viability, higher = more signal; further: test concentration not given here
[3] = compound effects on hepatocellular carcinoma cell viability – HepG2, calcein-AM fluorescence, 48 h, basal, profiling panel (AID 1164); details: higher = more signal; further: test concentration not given here
[4] = compound effects on multiple myeloma cell viability – MM1S, calcein-AM fluorescence, 48 h, basal, profiling panel (AID 1165); details: higher = more signal;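 further: viability of MM1S multiple myeloma cells under basal unstimulated conditions; test concentration not given here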
[5] = calcein-AM signal in unstimulated myeloma cells – cell-based, calcein-AM fluorescence, 48 h, PK04 Diversity Set, profiling panel (AID 1166); details: RPMI8226 myeloma viability, higher = more signal;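 further: cells grown under basal conditions without added stimulus; test concentration not given here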
[6] = JC-1 mitochondrial signal, unstimulated HepG2 cells – cell-based, JC-1 fluorescence, 24 h, 100 nL compound, profiling panel (AID 1167); details: HepG2 mitochondrial potential, higher = more signal; further: test concentration not given here
[7] = JC-1 mitochondrial signal, unstimulated adipocytes – cell-based, JC-1 fluorescence, 3T3-L1 adipocytes, 24 h, 100 nL compound, profiling panel (AID 1168); details: JC-1 mitochondrial fluorescence, higher = more signal, called active from +8 up or from −8 down; further: test concentration not given here
[8] = JC-1 mitochondrial signal, unstimulated myeloma cells – cell-based, JC-1 fluorescence, RPMI8226, 24 h, 100 nL compound, profiling panel (AID 1169); details: JC-1 mitochondrial potential fluorescence, higher = more signal; further: test concentration not given here
[9] = JC-1 mitochondrial signal, unstimulated MM1S myeloma – cell-based, JC-1 fluorescence, 24 h, 100 nL compound, profiling panel (AID 1170); details: MM1S mitochondrial potential, higher = more signal; further: test concentration not given here
[10] = resazurin metabolic signal in A549 cells – cell-based, resazurin fluorescence, 24 h, PK04 Diversity Set, profiling panel (AID 1171); details: A549 viability, higher = more signal, called active from +8 up or from −8 down; further: test concentration not given here
[11] = resazurin metabolic signal in HepG2 cells – cell-based, resazurin fluorescence, 24 h, PK04 Diversity Set, profiling panel (AID 1172); details: HepG2 viability, higher = more signal; further: test concentration not given here
[12] = budding yeast growth changes without added modifier – OD600, strain BY4716, 24 h, basal condition, primary screen (AID 1173); details: S. cerevisiae BY4716 growth, OD600, 24 h; higher = more signal, called active from +8 up or from −8 down
[13] = viability profiling in MM1S myeloma cells – cell-based, resazurin fluorescence, basal, 24 h, PK04 Diversity Set, profiling panel (AID 1174); details: higher = more signal, called active from +8 up or from −8 down; further: test concentration not given here
[14] = molecular target: Dihydroorotate dehydrogenase (quinone), mitochondrial (Plasmodium falciparum (isolate 3D7)) (UniProt Q08210); test: inhibition of P. falciparum DHODH – biochemical, C-terminal His tag, absorbance 600 nm, primary screen (AID 1175); details: PfDHODH enzyme, DCIP absorbance 600 nm; higher = more signal, called active from +8 up or from −8 down;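 further: recombinant parasite enzyme with a five histidine tag at its C terminus; test concentration not given here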
Sequence of Dihydroorotate dehydrogenase (quinone), mitochondrial (Plasmodium falciparum (isolate 3D7)) (Q08210 whole entry, looked up): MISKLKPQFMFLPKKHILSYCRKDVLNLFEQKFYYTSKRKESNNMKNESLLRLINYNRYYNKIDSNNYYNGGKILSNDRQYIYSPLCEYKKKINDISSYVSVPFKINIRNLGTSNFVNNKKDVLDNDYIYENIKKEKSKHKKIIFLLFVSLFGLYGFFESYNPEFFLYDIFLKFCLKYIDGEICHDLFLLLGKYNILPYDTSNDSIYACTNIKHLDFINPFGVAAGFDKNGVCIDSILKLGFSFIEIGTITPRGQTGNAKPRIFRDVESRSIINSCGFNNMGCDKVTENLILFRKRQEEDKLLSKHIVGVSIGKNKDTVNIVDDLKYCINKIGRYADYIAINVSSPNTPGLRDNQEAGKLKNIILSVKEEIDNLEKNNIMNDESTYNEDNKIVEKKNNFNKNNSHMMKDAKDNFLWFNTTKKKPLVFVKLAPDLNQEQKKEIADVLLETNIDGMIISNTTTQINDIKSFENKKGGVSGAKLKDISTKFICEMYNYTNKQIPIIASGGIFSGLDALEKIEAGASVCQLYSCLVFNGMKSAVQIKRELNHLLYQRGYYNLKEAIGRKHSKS

[15] = inhibition of PAO1 biofilm formation – strain PAO1, LB-PBS medium, absorbance 600 nm, primary screen (AID 1176); further: test concentration not given here; details: P. aeruginosa PAO1 growth/biofilm, A600, 12 h; higher = more signal
[16] = growth modulation of vineyard yeast isolate – strain RM11-1a, OD600, basal, 24 h, primary screen (AID 1177);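 further: cultures grown under basal conditions with no added stressor; test concentration not given here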; details: S. cerevisiae RM11-1a growth, OD600, 24 h; higher = more signal, called active from +8 up or from −8 down
[17] = growth of efflux-deficient E. coli DRC39 – strain DRC39, OD650, 24 h, E. coli filamentation inducers, primary screen (AID 1178);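 further: growth measured as culture turbidity by optical density at 650 nm; test concentration not given here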; details: E. coli DRC39 acrAB, higher = more signal, called active from +8 up or from −8 down
[18] = growth of efflux-deficient E. coli DRC39 – strain DRC39, OD650, 48 h, E. coli filamentation inducers, primary screen (AID 1179);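 further: screen aims at cell division blockers that make cells filament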; details: E. coli DRC39 delta-acrAB growth, higher = more signal, called active from +8 up or from −8 down
[19] = viability profiling in RPMI8226 myeloma cells – cell-based, resazurin fluorescence, basal, 24 h, PK04 Diversity Set, profiling panel (AID 1180); details: higher = more signal;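 further: RPMI8826 multiple myeloma cell line at 5000 cells per well; test concentration not given here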
[20] = molecular target: E3 ubiquitin-protein ligase XIAP (Homo sapiens) (UniProt P98170); test: small molecules binding XIAP protein – biophysical, small-molecule microarray, fluorescence 635 nm, primary screen (AID 1181); details: higher = more signal;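 further: score merges 667 nm emission and signal to noise over triplicate slides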
Sequence of E3 ubiquitin-protein ligase XIAP (Homo sapiens) (P98170 whole entry, looked up): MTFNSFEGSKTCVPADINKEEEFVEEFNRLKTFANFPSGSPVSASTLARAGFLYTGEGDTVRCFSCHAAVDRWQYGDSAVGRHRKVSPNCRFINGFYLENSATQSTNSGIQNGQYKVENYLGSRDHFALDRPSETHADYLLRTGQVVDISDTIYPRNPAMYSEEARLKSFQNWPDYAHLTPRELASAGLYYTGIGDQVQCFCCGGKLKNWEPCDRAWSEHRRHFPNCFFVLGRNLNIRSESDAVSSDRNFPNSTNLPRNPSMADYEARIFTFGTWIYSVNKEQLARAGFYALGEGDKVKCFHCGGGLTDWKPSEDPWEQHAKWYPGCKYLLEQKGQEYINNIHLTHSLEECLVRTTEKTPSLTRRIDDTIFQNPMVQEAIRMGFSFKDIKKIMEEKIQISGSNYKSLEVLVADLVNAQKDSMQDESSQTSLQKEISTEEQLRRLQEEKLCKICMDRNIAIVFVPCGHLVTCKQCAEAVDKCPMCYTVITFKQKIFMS

SMILES | z-score [1] | z-score [2] | z-score [3] | z-score [4] | z-score [5] | z-score [6] | z-score [7] | z-score [8] | z-score [9] | z-score [10] | z-score [11] | z-score [12] | z-score [13] | composite z-score [14] | z-score [15] | z-score [16] | z-score [17] | z-score [18] | z-score [19] | composite z-score [20]
CCCC=C(CCC)[C@@H](NC(=O)c1cccs1)c1ccc(C(=O)OC)cc1 | 0.126 | -0.302 | -0.125 | 0.388 | 0.45 | -0.115 | -0.0911 (inactive) | 0.973 | -0.997 | 0.902 (inactive) | 0.756 | 1.07 (inactive) | 0.645 (inactive) | 0.519 (inactive) | -0.94 (inactive) | -0.27 (inactive) | 0.204 (inactive) | -0.814 (inactive) | 0.429 | -0.031
CC1CC/C=C\[C@H]2OC34C=CCN(C(C)(C)C)C(=O)[C@H]3N(CCCCCO)C(=O)[C@@H]4C2C(=O)O1 (stereo not given in full) | 0.0683 | 0.525 | 0.0474 | 0.719 | -0.561 | -0.589 | -0.226 (inactive) | 0.592 | -0.203 | -0.146 (inactive) | -0.643 | 0.349 (inactive) | 0.285 (inactive) | 0.797 (inactive) | 0.121 (inactive) | -0.202 (inactive) | 0.338 (inactive) | 0.338 (inactive) | 0.0992 | -0.102
CC(C)N1C(=O)c2ccccc2[C@@H](C(=O)NCCN2CCOCC2)[C@@H]1c1ccc(CO)cc1 | 0.281 | -0.973 | 0.135 | -0.551 | 0.165 | -0.247 | -1.26 (inactive) | 0.772 | 0.113 | 0.175 (inactive) | -0.229 | 0.525 (inactive) | -0.401 (inactive) | 0.184 (inactive) | 0.429 (inactive) | 0.985 (inactive) | 0.0059 (inactive) | -0.434 (inactive) | -0.0956 | -0.465
COC(=O)[C@@]1(Cc2ccccc2)[C@H]2c3cc(C(=O)N4CCCC4)n(CCc4ccccn4)c3C[C@H]2CN1C(=O)c1ccccc1 | -1.16 | 1.13 | -0.503 | -1.59 | -1.32 | 0.571 | 0.533 (inactive) | -0.272 | -0.618 | 0.523 (inactive) | 0.281 | 1.3 (inactive) | -0.454 (inactive) | -0.105 (inactive) | -0.126 (inactive) | 0.23 (inactive) | -0.413 (inactive) | -0.906 (inactive) | 0.157 | 0.293
Cc1ccc(S[C@]2(C(=O)NCC(F)(F)F)CC(=O)N(Cc3cc(C(F)(F)F)cc(C(F)(F)F)c3)[C@@H]2c2ccc(CO)cc2)cc1 | 0.0806 | -0.547 | 0.643 | -0.783 | -0.759 | -0.693 | -0.658 (inactive) | 0.213 | -0.299 | -0.45 (inactive) | -0.686 | 0.438 (inactive) | -0.266 (inactive) | -13.9 (active) | 0.214 (inactive) | -0.145 (inactive) | -0.362 (inactive) | -0.615 (inactive) | -0.445 | -0.241
CO[C@H]1O[C@H](CO)[C@@H](OC(=O)Nc2ccc3c(c2)OCO3)[C@H](OC(=O)Nc2ccc3c(c2)OCO3)[C@@H]1OC(=O)Nc1ccc2c(c1)OCO2 | -0.077 | 0.0003 | -0.797 | -1.89 | -1.84 | -1.14 | -0.13 (inactive) | -0.538 | -0.357 | -0.333 (inactive) | -0.907 | 1.44 (inactive) | -0.309 (inactive) | -0.732 (inactive) | 1.05 (inactive) | 1.81 (inactive) | 1.01 (inactive) | -0.147 (inactive) | -0.472 | 0.374
C=CCN1C(=O)[C@]2(CCC(=O)OC(C)(C)C)N=C(c3ccc(OCCCO)cc3)O[C@@H]2c2ccccc21 | -0.656 | 1.79 | -1.74 | -3.56 | -4.05 | -1.45 | 4.11 (inactive) | -1.05 | -2.81 | -2.21 (inactive) | -1.11 | -1.32 (inactive) | -3.44 (inactive) | -0.292 (inactive) | 0.314 (inactive) | 0.853 (inactive) | 0.93 (inactive) | 0.685 (inactive) | -6.48 | -0.0387
O=C1NC(=O)C2C1C=CC(C(O)c1ccco1)N2Nc1ccc(Cl)cc1Cl (stereo not given) | -0.396 | -0.792 | -1.16 | -1.57 | -0.941 | -1.96 | -0.298 (inactive) | -0.977 | -0.218 | -2.08 (inactive) | -2.04 | -17 (active) | -1.41 (inactive) | 0.893 (inactive) | 0.711 (inactive) | -5.34 (inactive) | -0.725 (inactive) | -1.86 (inactive) | -1.28 | 0.257
NC(=O)[C@@]1(Cc2ccccc2)COC(c2ccc(OCCCO)cc2)=N1 | -0.291 | -0.0025 | 0.532 | 0.064 | -0.453 | -0.798 | -0.392 (inactive) | -0.759 | -0.172 | 0.138 (inactive) | -0.101 | 0.539 (inactive) | 0.153 (inactive) | 1.86 (inactive) | -0.0304 (inactive) | 1.58 (inactive) | 2.1 (inactive) | 0.595 (inactive) | -0.0366 | -0.0559
